Laboratory results from PubChem BioAssay (NCI).
The panel holds about 83,000 compounds, 20% with a hit somewhere; the sample as a whole holds those more often.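 Cell lines were cultured in 96-well plates, exposed to a single compound concentration, and assessed for percent growth 48 hours later.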 A number with no mark means an inactive call. Activity calls are given as the source filed them. How the source made its calls: active means growth percent below 10; inactive means the rest.

Tested on: MOLT-4 leukemia
Test: NCI-60 one-dose screen, 48 h (100 = growth as untreated, 0 = no growth, -100 = all killed)
Conditions: 10 µM unless noted

`COc1ccc(/C(C)=C(\c2ccc(Cl)cc2)c2ccc(OCCN3CCCC3)cc2)cc1F` was tested, and the growth was -5.27% (active).
`Clc1ccc(-c2cn(-c3ccccc3)c(-c3ccccc3)n2)cc1` was tested, and the growth was 7.71% (active).
`COc1cc(C2C=C(c3cccc(NC(C)=O)c3)Nc3ncnn32)cc(OC)c1OC` (stereo not drawn) was tested, and the growth was 9.75% (active).
For `COc1cc(NC(=O)c2cc(O)c(CC=C(C)C)c(O)c2)cc2c1O[C@]1(C)CC[C@@H](O)C(C)(C)[C@H]1C2`, the growth was -8.24% (active).
With `C=C1C(=O)O[C@H]2[C@H]1CC/C(COC(=O)/C=C\C(=O)NCc1ccc(Cn3c(=O)sn(CCCC)c3=O)cc1)=C\CC[C@@]1(C)O[C@@H]21` the growth was -17.4% (active).
`O=[N+]([O-])c1ccc2[nH]cc(-c3c4ccsc4cc4[nH]c5ccc([N+](=O)[O-])cc5c34)c2c1` was tested, and the growth was 5.22% (active).
For `CCCCCCCCCCCCCCCCCC1=NCCN1C(=O)OCCO`, the growth was 8.42% (active).
In the case of `CS(=O)(=O)c1ccc(N/N=C/c2c(-c3ccc(S(C)(=O)=O)cc3)[nH]c3ccc(F)cc23)cc1`, the growth is reported as -1.41% (active).
With `Oc1[nH]c2ccccc2c1/C=c1/cc2c(c(-c3ccc(F)cc3)n1)=Nc1ccccc1-2` the growth was -15.6% (active).

Point of comparison: `COc1ccc(-c2cc(-c3ccc(Nc4nc(Nc5ccccc5)nc(Nc5ccc(Cl)cc5)n4)cc3)nc(N)n2)cc1`, growth 28.6%. Against it:
- Nc1c(-c2nc3ccccc3c(=O)[nH]2)nnn1-c1ccc(Cl)cc1 — higher, 87.7%
- O=C(/C=C/C12c3ccccc3C(c3ccccc31)C1C(=O)NC(=O)C12)c1ccc(Cl)cc1 (stereo not drawn) — lower, 11.1%
- Clc1ccc(/C=C/c2nc(Nc3ccc(Cl)cc3)c3ccccc3n2)cc1 — higher, 98.2%
- CC1=NN(c2cccc(Cl)c2)C(=O)/C1=C\c1cn(CC(O)CN2CCCCC2)c2ccccc12 (stereo not drawn) — higher, 48.3%
- Clc1ccc(-c2nc(NCCc3ccccc3)nc3c(NCCc4ccccc4)cnn23)cc1 — higher, 89.1%
- O=C(C[C@@]1(O)C(=O)Nc2c(Cl)ccc(Cl)c21)c1ccc(C2CC2)cc1 — lower, 18.9%
- CCC(O)(C(c1ccccc1)c1ccccn1)C(c1ccccc1)c1ccccn1 (stereo not drawn) — higher, 87%
- Cc1nc(Nc2ccc(S(=O)(=O)Nc3cc(C)on3)cc2)c2ccccc2n1 — higher, 104%
- CCOc1cc(C2C(Cl)C(=O)N2n2cnnc2)ccc1O (stereo not drawn) — higher, 100%
- NC(=Nc1ccc(N)cc1)C(N)=Nc1ccc(N)cc1 — higher, 124%
- NC(=S)c1csc(CCNC(=O)c2ccccc2)n1 — higher, 102%
- O=C1CCC(N2C(=O)c3cccc(NCCCC4CCN(CCNC(=O)c5cc6c(o5)C(=O)c5ccccc5C6=O)CC4)c3C2=O)C(=O)N1 (stereo not drawn) — lower, 21.8%
- Nc1c(-c2nc3ccc(Br)cc3c(=O)[nH]2)nnn1-c1ccccc1 — higher, 85.1%
- O=C(Oc1ccc[nH]c1=O)c1cc([N+](=O)[O-])cc([N+](=O)[O-])c1 — higher, 135%
- CSc1ccc(Cl)c(C(=O)Nc2sccc2C(N)=O)c1 — higher, 125%
- OCCCCc1nccc2c1[nH]c1ccccc12 — higher, 119%
- CCOC(=O)c1sc(-c2ccc(OS(=O)(=O)c3ccc(C(C)(C)C)cc3)c(C=O)c2)nc1C — lower, 20.5%
- CCOC(=O)c1cnn2c(-c3ccc(Cl)cc3)nc(NCc3ccccc3)nc12 — higher, 64.9%
- COc1ccc(/C=C2\COc3ccc(O)cc3C2=O)cc1OC — higher, 48%
- N#Cc1cnn2c(-c3ccc(Cl)cc3)nc(NCCc3ccccc3)nc12 — higher, 74.2%
- Cc1nc(Nc2cccc(NC(=O)Nc3ccc(Cl)cc3)c2)c2ccccc2n1 — higher, 76.7%
- Nc1ccc(-c2cc3c(Nc4ccc(OCc5cccc(F)c5)c(Cl)c4)ncnc3s2)cc1 — higher, 30%
- O=[N+]([O-])c1ccc(-c2cc3c(Nc4ccc(Sc5nc6ccccc6s5)c(Cl)c4)ncnc3s2)cc1 — lower, 23.7%
- CN(C)CCC(O)(Cc1ccccc1)c1ccccc1 (stereo not drawn) — higher, 102%
- NS(=O)(=O)c1cnccc1-n1ccc(=O)c(S(N)(=O)=O)c1 — higher, 76.9%
- COc1cc(/C=C/C(=O)c2ccc(Nc3nc(Nc4ccccc4)nc(Nc4ccc(Cl)cc4)n3)cc2)cc(OC)c1OC — lower, 25.5%
- CCOC(=O)C1=C(C)NC(SCc2nnc(-c3ccc(Cl)cc3)o2)=NC1c1ccc(Cl)cc1Cl (stereo not drawn) — lower, 11.3%
- CCCCN(Cc1ccc(C(=O)NO)cc1)C(=O)Nc1ccc(OCCCCCCCCCn2cc(CCCCC(=O)N[C@H](C(=O)N3C[C@H](O)C[C@H]3C(=O)NCc3ccc(-c4scnc4C)cc3)C(C)(C)C)nn2)cc1 — lower, 14.5%
